Bioassay records from PubChem.
LDHA block – inhibitors of human lactate dehydrogenase A. purified LDHA, NADH/diaphorase-resazurin fluorescence; hits give low values. activity change, % (values are at about 110 or 230 µM). 0.15% of 480,000 active. AID 1347041; in the data active = activity change below about -30%;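 also: plate controls were DMSO wells for no effect and wells without enzyme for full effect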
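Enzyme activity of human lactate dehydrogenase 5 (2 nM; 0.06 mM NADH, 0.2 mM pyruvate, 5 min, RT) is measured via a resazurin/diaphorase fluorescence readout of residual NADH.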
D1 antagonist – human D1 dopamine receptor antagonism; 3.2% of 360,000 active; activity change, negative = inhibition, % at 10 µM; P21728; HEK293 TREx D1 cells, calcium flux, dopamine EC80; hits give low values; AID 504652; in the data active = activity change below about -30%; also: % is scaled to controls: 0 for no effect and ±100 for the full control effect
Target sequence (P21728 whole entry, looked up): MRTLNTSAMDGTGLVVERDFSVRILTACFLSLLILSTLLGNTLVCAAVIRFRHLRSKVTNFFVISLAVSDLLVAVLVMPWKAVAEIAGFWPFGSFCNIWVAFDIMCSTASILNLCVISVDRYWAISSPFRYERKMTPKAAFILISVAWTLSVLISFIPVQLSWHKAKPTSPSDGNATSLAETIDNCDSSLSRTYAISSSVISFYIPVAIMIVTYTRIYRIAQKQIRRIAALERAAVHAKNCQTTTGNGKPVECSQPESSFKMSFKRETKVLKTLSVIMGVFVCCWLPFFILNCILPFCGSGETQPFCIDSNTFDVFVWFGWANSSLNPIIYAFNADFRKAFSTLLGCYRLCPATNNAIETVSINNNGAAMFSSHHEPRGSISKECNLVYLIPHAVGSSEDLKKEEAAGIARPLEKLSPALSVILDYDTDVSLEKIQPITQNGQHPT
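HEK293 T-REx cells expressing inducible, force-coupled D1 receptor; no-wash Ca dye, 30–90 min RT. Cmpd → 180 s read at 1 Hz → EC80 DA → 180 s read.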
D1 agonist – agonists of human D1 dopamine receptor. 1% of 360,000 active. AID 504660. P21728. activation, % at 2 µM. HEK293 T-REx D1 cells, calcium flux, agonist mode; also: 0% is about no effect
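Tetracycline-induced HEK293 TREx D1 cells, force-coupled to calcium signalling, were dye-loaded with a no-wash calcium kit. Compound was pin-added after a 10 s baseline. Fluorescence was read kinetically at 1 cycle/s for 180 s, with calcium rises flagged as agonism.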
TRHR PAM – TRH receptor (human) allosteric enhancement | TRHR cells, fluo-8 calcium fluorescence, EC20 TRH enhancement | enhancement, % at 2 µM | 0.66% of 360,000 active; in the data active = enhancement above about 30%; also: 0% is about no effect
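Enhancer read-out: after compound pinning and an initial kinetic agonist-mode read, an EC20 of TRH (10 nM final) was injected and fluo-8 calcium signal (Ex 480/Em 530) followed at 1 s/cycle for 100 cycles in TRHR-expressing cells.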
D1 potentiator – potentiators of human D1 dopamine receptor | P21728 | HEK293 TREx D1 cells, calcium flux, dopamine EC20 potentiation | potentiation, % at 10 µM | 0.036% of 360,000 active; in the data active = potentiation above about 30%; also: 0% is about no effect
TRHR ag – TRH receptor (human) agonism; TRHR cells, calcium flux fluo-8, FDSS agonist mode; activation, % at 2 µM; 0.18% of 360,000 active; AID 493084; also: 0% is about no effect
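Read-out: compound-evoked intracellular calcium rise in TRHR cells, fluo-8 dye, kinetic FDSS fluorescence at 1 s/cycle following a 10-cycle baseline. Cells cultured overnight before dye loading (30 min–1.5 h, RT).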
Active calls of the source: *; ! = not confirmed by another sample. Compounds with a hit are over-represented: about 3.6% of the library has one in this group of screens. Rule as the data show it, unless noted: active = activation above about 30%; inactive = the rest.

`O=C(Nc1ccc(F)c(Cl)c1)c1cccnc1` gave LDHA block -10.1, D1 antagonist -9.3, D1 agonist 2.9, TRHR PAM -6.4, D1 potentiator -1.8 and TRHR ag 0.3.
For CCOC(=O)COc1ccc2c(=O)c(-c3ccc(OC)c(OC)c3)c(C(=O)OCC)oc2c1 the results were LDHA block -1.0, D1 antagonist -45.4*, D1 agonist -0.6, TRHR PAM -5.1, D1 potentiator -4.8 and TRHR ag -0.6.
`Cn1c(SCC(=O)NC2CCCCCC2)nnc1-c1ccc(Cl)cc1` gave LDHA block -20.9.
For Cc1cc(Cl)ccc1OCCCc1n[nH]c(=S)n1C the results were LDHA block 6.4.
CCCCCn1nc(C(=O)Nc2ccccc2Cl)c2ccccc2c1=O was read as LDHA block -0.7.
O=C(Nc1ccc(Oc2cccc(C(F)(F)F)c2)nc1)c1ccccc1 was read as LDHA block -0.4, D1 antagonist -22.2, D1 agonist 15.3, TRHR PAM 1.9, D1 potentiator -2.3 and TRHR ag 4.3.
For Cc1nc(C)c(C(=O)NCc2ccc(Cl)cc2)o1 the results were LDHA block 0.5, D1 antagonist -61.5*, D1 agonist 4.4, TRHR PAM -2.3, D1 potentiator -1.3 and TRHR ag 0.4.
For COC(=O)[C@@H]1C[C@@]2(O)[C@@H](O)[C@@H](O)[C@@H](O)C[C@H]2N1CC1CCCCC1 the results were LDHA block -10.6, D1 antagonist -55.6*, D1 agonist 13.0, TRHR PAM 7.1, D1 potentiator -0.4 and TRHR ag -0.1.
For Cc1ccc(COc2ccccc2C2C3=C(CC(C)(C)CC3=O)OC3=C2C(=O)CC(C)(C)C3)cc1 the results were LDHA block -3.3.
Cc1ccccc1Oc1cc(NC(=O)CCCn2nc(C)c([N+](=O)[O-])c2C)cc([N+](=O)[O-])c1 was read as LDHA block 1.5, D1 antagonist -22.2, D1 agonist 0.5, TRHR PAM -1.1, D1 potentiator -5.0 and TRHR ag -0.4.
Screening Cc1cc(N2C(=O)c3ccc(C(=O)Nc4ccc(O)cc4C(=O)O)cc3C2=O)no1 returned LDHA block -8.3, D1 antagonist -34.6*, D1 agonist 11.7, TRHR PAM 0.4, D1 potentiator -0.9 and TRHR ag 0.1.
`COc1ccc(Cc2nnc(NC(=O)CSc3ccc(C)cc3)s2)cc1OC` gave LDHA block -3.4, D1 antagonist -1.2, D1 agonist 224.0*, TRHR PAM 9.4, D1 potentiator 6.4 and TRHR ag 0.1.
Screening CNC(=O)c1sccc1SCc1ccc(Cl)cc1Cl returned LDHA block -2.2, D1 antagonist 11.0, D1 agonist 2.4, TRHR PAM 33.1*, D1 potentiator -8.1 and TRHR ag -0.5.
For COc1ccccc1CNC(=O)CCNS(=O)(=O)c1ccc2c(c1)oc(=O)n2C the results were LDHA block -2.5, D1 antagonist -36.1*!, D1 agonist 0.5, TRHR PAM -20.8, D1 potentiator -7.4 and TRHR ag 0.5.
For O=C(NC1CC1)c1cn(-c2ccccc2)nc1-c1ccccc1 the results were LDHA block -1.4.
`Fc1ccccc1SCc1nnc(-c2ccccc2Br)o1` gave LDHA block -4.1, D1 antagonist -65.9*, D1 agonist 6.7, TRHR PAM 7.0, D1 potentiator -15.4 and TRHR ag -0.6.
`Cc1cc(C)nc(NNc2ccc([N+](=O)[O-])cc2)n1` gave LDHA block 32.2.
`O=C(Nc1ccc(F)c(Cl)c1)c1ccccc1` gave LDHA block -4.0, D1 antagonist -46.5*, D1 agonist 21.0, TRHR PAM 0.4, D1 potentiator -7.8 and TRHR ag -1.1.
Screening CCCCCCn1c(/C=C/c2ccccc2)nc2ccccc21 returned LDHA block 2.9, D1 antagonist -30.7*, D1 agonist 15.7, TRHR PAM -6.8, D1 potentiator -5.8 and TRHR ag 1.6.
For COc1ccc2c(C)c(CCC(=O)NCc3ccccc3)c(=O)oc2c1 the results were LDHA block 4.8.
CCC(CC)C(=O)Nc1nonc1-c1ccc(Br)cc1 was read as LDHA block 7.0.
For CC(C)(C)NS(=O)(=O)c1ccc(CCC(=O)Nc2ccc3c(c2)OCCO3)cc1 the results were LDHA block -6.9, D1 antagonist 5.0, D1 agonist 1.7, TRHR PAM 8.6, D1 potentiator -2.4 and TRHR ag 0.4.
For c1cc[n+](CCCC[n+]2ccccc2)cc1 the results were LDHA block 0.0, D1 antagonist -2.8, D1 agonist 6.6, TRHR PAM -3.7, D1 potentiator 0.0 and TRHR ag 1.2.
CC1CCC2(CC1)NC(=O)N(CC(=O)N(Cc1ccccc1)C(C)(C)C)C2=O (stereo unspecified) was read as LDHA block -0.6, D1 antagonist -9.9, D1 agonist 0.5, TRHR PAM 2.6, D1 potentiator -9.6 and TRHR ag 0.4.
`CC(C)(C)NC(=O)C(c1ccccn1)N(C(=O)c1csnn1)C1CCCCC1` (stereo unspecified) gave LDHA block -3.7, D1 antagonist -7.7, D1 agonist 3.8, TRHR PAM 2.1, D1 potentiator 0.8 and TRHR ag 0.3.
For O=[N+]([O-])c1ccc(C(O)C[n+]2ccccc2)cc1 (stereo unspecified) the results were LDHA block -30.1*, D1 antagonist 7.2, D1 agonist 2.9, TRHR PAM -0.4, D1 potentiator -7.0 and TRHR ag 0.0.
`O=C(NC(=S)NCc1ccco1)c1ccc(Br)cc1` gave LDHA block -9.0, D1 antagonist 14.5, D1 agonist 0.8, TRHR PAM -11.0, D1 potentiator 10.4 and TRHR ag -1.0.
`Cc1ccc(O)c(-c2cc(C(F)(F)C(F)F)[nH]n2)c1` gave LDHA block 2.9, D1 antagonist -9.9, D1 agonist 164.1*, TRHR PAM -0.5, D1 potentiator 14.4 and TRHR ag -1.1.
Screening Cc1ccc(-c2nnn(CC(=O)NC3CCN(Cc4ccccc4)CC3)n2)cc1 returned LDHA block -9.0, D1 antagonist -8.5, D1 agonist 30.7*, TRHR PAM -10.0, D1 potentiator -6.2 and TRHR ag -1.2.
`CC(C)(CO)NCc1ccccc1OCC(=O)Nc1ccccc1` gave LDHA block -8.9, D1 antagonist -18.1, D1 agonist 6.1, TRHR PAM -3.2, D1 potentiator -3.6 and TRHR ag 0.4.
For FC(F)C(F)(F)Oc1cccc(-c2n[nH]c(=S)n2Cc2ccccc2)c1 the results were LDHA block -5.6, D1 antagonist -39.5*, D1 agonist 0.2, TRHR PAM 2.1, D1 potentiator 4.1 and TRHR ag -0.2.
CC1CCN(S(=O)(=O)c2nnc(NC(=O)c3cccc(Br)c3)s2)CC1 was read as LDHA block -2.9, D1 antagonist 10.3, D1 agonist 0.7, TRHR PAM -1.3, D1 potentiator 0.3 and TRHR ag 0.2.
